Laboratory results taken from PubChem BioAssay (NCATS).
Values joined by “and” are separate entries in the source; they are usually repeats but may differ in a detail not shown here. Identical values can stand only once. Inconclusive results are not listed. A structure can be active in one record and inactive in another. Active and inactive are the calls of the source. Calls come from the whole dose curve; as a rule, active = well fitted inhibition curve with a large enough effect; inconclusive = small, poorly fitted or top-dose-only effect; inactive = flat fitted curve, though single readings scatter.

Assays:
CRL-7250 = normal cell line; assay: Cytotoxic Profiling of Annotated Libraries Using Quantitative High-Throughput Screening (AID 1296008); conditions: Five cell lines viability, CellTiter-Glo ATP luminescence, 48-72 h; max response: active compounds read low; note: potency is the fitted concentration of half-maximal effect; for max response: % is set by controls: 0 for no effect and ±100 for the full control effect
Procedure, shortened: (§1)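 Compounds were pin-transferred onto cells and incubated 48 or 72 hr at 37 degree Celsius, 95% humidity. CellTiter-Glo was added, plates sat 10 min at room temperature, then ATP-coupled luminescence was imaged as the viability read-out.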

HEK293 = assay: as above; conditions: Five cell lines viability, CellTiter-Glo ATP luminescence, 48-72 h; max response: active compounds read low
Procedure, shortened: as §1

HaCat [1] = assay: as above; conditions: Five cell lines viability, CellTiter-Glo ATP luminescence, 48-72 h; max response: active compounds read low
Procedure, shortened: as §1

KB-3-1 = assay: as above; conditions: Five cell lines viability, CellTiter-Glo ATP luminescence, 48-72 h; max response: active compounds read low
Procedure, shortened: as §1

NIH3T3 = assay: as above; conditions: Five cell lines viability, CellTiter-Glo ATP luminescence, 48-72 h; max response: active compounds read low
Procedure, shortened: as §1

HACAT [2] = assay: qHTS assay to identify novel small-molecules to repurpose for Merkel cell carcinoma treatment (AID 1296009); conditions: MCC and control cell lines, CellTiter-Glo viability, 72 h; at 44.8 µM (top of the series) unless noted
Procedure, shortened: (§2)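 Luminescence from CellTiter-Glo, read 10 min after addition at room temperature, reported viability following a 72 hr, 37 degree celsius treatment with NPC or MIPE compounds in titration; values normalized to plate controls.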

JCK = assay: qHTS profiling for inhibitors of Plasmodium falciparum proliferation (AID 504749); note: potency is the fitted concentration of half-maximal effect; conditions: P. falciparum in erythrocytes, SYBR Green DNA, 72 h; series mostly up to 28.7 µM
Procedure, shortened: (§3)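 Fluorescence of SYBR Green-bound parasite DNA, read at 485/535 nm, served as the growth measure. Infected erythrocytes were cultured with compound 72 h; artemisinin (0.29 uM) and DMSO wells defined the normalization range.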

N140 = assay: as above; conditions: P. falciparum in erythrocytes, SYBR Green DNA, 72 h; series mostly up to 28.7 µM
Procedure, shortened: as §3

P93_24 = assay: as above; conditions: P. falciparum in erythrocytes, SYBR Green DNA, 72 h; series mostly up to 28.7 µM
Procedure, shortened: as §3

P94_40 = assay: as above; conditions: P. falciparum in erythrocytes, SYBR Green DNA, 72 h; series mostly up to 28.7 µM
Procedure, shortened: as §3

PAD = assay: as above; conditions: P. falciparum in erythrocytes, SYBR Green DNA, 72 h; series mostly up to 28.7 µM
Procedure, shortened: as §3

PC15 = assay: as above; conditions: P. falciparum in erythrocytes, SYBR Green DNA, 72 h; series mostly up to 28.7 µM
Procedure, shortened: as §3

PC49 = assay: as above; conditions: P. falciparum in erythrocytes, SYBR Green DNA, 72 h; series mostly up to 28.7 µM
Procedure, shortened: as §3

SC27B = assay: as above; conditions: P. falciparum in erythrocytes, SYBR Green DNA, 72 h; series mostly up to 28.7 µM
Procedure, shortened: as §3

TAB109 = assay: as above; conditions: P. falciparum in erythrocytes, SYBR Green DNA, 72 h; series mostly up to 28.7 µM
Procedure, shortened: as §3

TAB113 = assay: as above; conditions: P. falciparum in erythrocytes, SYBR Green DNA, 72 h; series mostly up to 28.7 µM
Procedure, shortened: as §3

TAB165 = assay: as above; conditions: P. falciparum in erythrocytes, SYBR Green DNA, 72 h; series mostly up to 28.7 µM
Procedure, shortened: as §3

W2 = assay: as above; conditions: P. falciparum in erythrocytes, SYBR Green DNA, 72 h; series mostly up to 28.7 µM
Procedure, shortened: as §3

PC26 = assay: as above; conditions: P. falciparum in erythrocytes, SYBR Green DNA, 72 h; series mostly up to 28.7 µM
Procedure, shortened: as §3

HEK293T = assay: qHTS assay to identify novel small-molecules to repurpose for Merkel cell carcinoma treatment (AID 1296009); conditions: MCC and control cell lines, CellTiter-Glo viability, 72 h; at 44.8 µM (top of the series) unless noted
Procedure, shortened: as §2
Note: nearly all actives have a fitted effect of over 60% in size.

Cc1nccn1CC1CCc2c(c3ccccc3n2C)C1=O (configuration not stated)
inactive: max response (CRL-7250) -48.9% and -2.23% and -14.6% | max response (HEK293) -1.64% and -12.7% and -0.203% | max response (HaCat [1]) -3.6% and 4.03% | outcome (HaCat [1]) | max response (KB-3-1) -3.61% and -19.2% | outcome (KB-3-1) | max response (NIH3T3) -4.36% and -4.32% and -0.458% | outcome (HACAT [2])

CC1Cc2ccccc2N1NC(=O)c1ccc(Cl)c(S(N)(=O)=O)c1 (configuration not stated)
inactive: max response (CRL-7250) -6.14% and 4.23% | max response (HEK293) 0.791% and 0.879% | max response (HaCat [1]) -11.1% | outcome (HaCat [1]) | max response (KB-3-1) -19.1% and -17.8% and -4.71% | max response (NIH3T3) 3.24% and 4.11% | outcome (HACAT [2])

c1ccc2[nH]c(-c3cscn3)nc2c1
inactive: Potency (JCK) | Potency (N140) | Potency (P93_24) | Potency (P94_40) | Potency (PAD) | Potency (PC15) | Potency (PC49) | Potency (SC27B) | Potency (TAB109) | Potency (TAB113) | Potency (TAB165) | Potency (W2) | max response (CRL-7250) -2.24% and 4.16% | max response (HEK293) -22.6% and -4.05% | max response (HaCat [1]) -3.12% | outcome (HaCat [1]) | max response (KB-3-1) -14.9% and 2.26% | max response (NIH3T3) 2.11% and -9.05% | outcome (HACAT [2])

CCC(C)(Oc1ccc(C2(c3ccc(OC(C)(CC)C(=O)O)cc3)CCCCC2)cc1)C(=O)O (configuration not stated)
inactive: Potency (JCK) | Potency (N140) | Potency (P93_24) | Potency (P94_40) | Potency (PAD) | Potency (PC15) | Potency (PC26) | Potency (PC49) | Potency (SC27B) | Potency (TAB113) | Potency (TAB165) | Potency (W2) | max response (CRL-7250) -2.28% and 2.61% | max response (HEK293) -7.29% and -0.679% | outcome (HaCat [1]) | max response (KB-3-1) -0.0453% and 5.37% | outcome (KB-3-1) | max response (NIH3T3) -0.924% | outcome (NIH3T3) | outcome (HACAT [2])

Cc1cc(=O)oc2cc(O)ccc12
inactive: Potency (P93_24) | Potency (P94_40) | Potency (PAD) | Potency (W2) | max response (CRL-7250) 4.43% and 2.39% | max response (HEK293) 4.56% | outcome (HEK293) | max response (HaCat [1]) 1.05% and -3.2% | max response (KB-3-1) 2.35% and 1.97% | max response (NIH3T3) -7.66% and -0.637% | outcome (HEK293T)
active: Potency (JCK) 2000 nM | Potency (PC15) 1120 nM | Potency (TAB113) 1000 nM

NS(=O)(=O)c1cc(C(=O)O)c(NCc2ccco2)cc1Cl
inactive: max response (CRL-7250) -5.7% and -6.17% | max response (HEK293) 1.46% and -13.3% | max response (HaCat [1]) -0.435% and 2.7% | max response (KB-3-1) -9.49% and -2.22% | max response (NIH3T3) -5.6% and -3.32%

O=C(NOCC1CC1)c1ccc(F)c(F)c1Nc1ccc(I)cc1Cl
active: Potency (HEK293) 18700 nM | Potency (HaCat [1]) 26600 nM
inactive: max response (CRL-7250) -12.6% | max response (HaCat [1]) -17.9%
